From article PMC4336329 (PLoS ONE, 2015)
The whole screen tested about 310,000 compounds, of which about 14,000 (4.5%) showed an effect of 50% or more. The effect is printed as a negative number. This is one part of a sample in which strong results are shown more often than they occur.

target: human ether-à-go-go-related gene (hERG) potassium channel (human, UniProt Q12809); test: primary screen, population patch clamp on CHO cells stably expressing hERG; higher = less effect of the substance
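Note: peak tail current of the secondary pulse compared with the same well before compound.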

Sequence of human ether-à-go-go-related gene (hERG) potassium channel (Q12809 whole entry, looked up): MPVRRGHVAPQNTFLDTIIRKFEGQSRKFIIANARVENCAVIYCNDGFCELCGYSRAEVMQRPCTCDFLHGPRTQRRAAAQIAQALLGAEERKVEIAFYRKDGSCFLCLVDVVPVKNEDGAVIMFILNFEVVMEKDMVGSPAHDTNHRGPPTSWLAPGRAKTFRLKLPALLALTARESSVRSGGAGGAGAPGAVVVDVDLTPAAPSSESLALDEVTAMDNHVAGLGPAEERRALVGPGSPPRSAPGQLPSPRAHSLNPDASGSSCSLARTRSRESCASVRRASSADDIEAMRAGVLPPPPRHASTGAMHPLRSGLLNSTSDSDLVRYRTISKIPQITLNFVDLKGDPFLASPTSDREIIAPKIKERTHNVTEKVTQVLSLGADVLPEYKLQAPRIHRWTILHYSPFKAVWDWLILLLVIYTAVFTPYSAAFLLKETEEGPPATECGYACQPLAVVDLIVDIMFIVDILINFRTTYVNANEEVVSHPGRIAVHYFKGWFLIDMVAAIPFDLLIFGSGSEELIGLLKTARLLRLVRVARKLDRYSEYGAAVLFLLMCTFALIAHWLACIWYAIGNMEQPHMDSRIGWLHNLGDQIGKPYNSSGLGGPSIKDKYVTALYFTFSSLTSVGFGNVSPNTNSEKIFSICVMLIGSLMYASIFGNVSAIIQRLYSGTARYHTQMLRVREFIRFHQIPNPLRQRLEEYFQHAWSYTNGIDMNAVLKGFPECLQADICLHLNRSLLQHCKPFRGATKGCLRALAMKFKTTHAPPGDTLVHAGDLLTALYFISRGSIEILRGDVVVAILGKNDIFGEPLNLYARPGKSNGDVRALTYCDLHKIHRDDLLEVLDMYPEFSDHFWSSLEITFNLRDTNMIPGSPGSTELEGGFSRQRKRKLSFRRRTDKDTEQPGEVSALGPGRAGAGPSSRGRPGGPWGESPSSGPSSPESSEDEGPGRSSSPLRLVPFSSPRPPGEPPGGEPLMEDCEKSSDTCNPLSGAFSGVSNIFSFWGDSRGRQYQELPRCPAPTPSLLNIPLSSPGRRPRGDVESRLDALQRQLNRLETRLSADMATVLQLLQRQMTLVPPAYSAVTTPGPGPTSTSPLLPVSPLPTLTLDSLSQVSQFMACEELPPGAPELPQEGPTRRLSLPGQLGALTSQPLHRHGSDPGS

SMILES | hERG current change (%, negative = inhibition) at 10uM
COCCN(Cc1cc2cc3c(cc2nc1Cl)OCO3)C(=O)Nc1ccccc1OC | 16.3%
CCOC(=O)N1CCN(CCCc2ccccc2)CC1 | -6.26%
O=S(=O)(Nc1ccc(Cl)cc1)c1ccc2c(c1)CCO2 | -3.21%
CC(=O)Nc1ccc(Nc2nnc(-c3ccc(O)cc3)c3ccccc23)cc1 | 10.2%
Cc1ccc(OCC(=O)N2CCN(C3=NS(=O)(=O)c4ccccc43)CC2)cc1 | -60.8%
Fc1ccc(-c2oncc2-c2nnnn2-c2ccccc2)cc1F | -15.4%
O=C(CN1CCN(S(=O)(=O)N2CCCCC2)CC1)Nc1cc(Cl)ccc1Cl | 10.7%
Cc1cc(NCCCn2ccnc2)n2nc(-c3ccc(Cl)cc3)cc2n1 | -74.6%
CN(c1ccccc1)S(=O)(=O)c1ccc(Cl)nc1 | 10.8%
COc1ccc(NC(=O)C2CCN(C(=O)[C@@H]3Cc4ccccc4CN3C(=O)OC(C)(C)C)CC2)cc1 | 2.02%
CCCCCn1cc(C(=O)C(=O)N2CCOCC2)c2ccccc21 | -26.3%
CC(C)(C)n1nc2c(c1NC(=O)c1ccccc1F)CS(=O)C2 (stereo not drawn) | 15.6%
CCc1ccc(-c2nn[nH]n2)cc1 | 4.61%
O=C(NC1CCN(Cc2ccccc2)CC1)c1cccc(S(=O)(=O)Nc2ccc(F)cc2)c1 | -63.8%
OC(CN1CCN(c2ccccn2)CC1)Cn1c2ccc(Cl)cc2c2cc(Cl)ccc21 (stereo not drawn) | 0.599%
Cc1ccc(NC(=O)CCN2CCC(C)CC2)cc1.Cl | 18.6%
CCOC(=O)C1CCN(CCC(=O)Nc2ccc(F)cc2)CC1 | -31%
Cc1cccc(OC(C)C(=O)Nc2nccs2)c1 (stereo not drawn) | 8.8%
O=C(Nc1ccccc1C(=O)O)c1cc(S(=O)(=O)N2CCOCC2)cs1 | -66.4%
CN1CCCN(C(=O)COc2ccc(Br)cc2)CC1 | -17.3%

SMILES | hERG current change (%, negative = inhibition) at 10uM
C=CCNC(=O)C1CC2Cn3c(nc4cc(C)c(C)cc43)C2N1C (stereo not drawn) | -7.6%
CCOCc1nc(C)c(Cl)c(NS(=O)(=O)c2ccc(N)cc2)n1 | 13.9%
Cc1cc(OCC(=O)NCc2cccnc2)c2c3c(c(=O)oc2c1)CCCC3 | -40.1%
Cc1ccc(NS(=O)(=O)c2cccc(C(=O)NCC3(N(C)C)CCCCC3)c2)cc1 | -22.4%
O=C(Cn1cnc2c(nnn2Cc2ccc(F)cc2)c1=O)NCc1ccco1 | -18.2%
COc1ccc(OCc2cccc(C(=O)Nn3cc([N+](=O)[O-])cn3)c2)cc1 | -15.6%
COc1ccc(C(=O)N/N=C/c2ccc(OC)c(CN3CCc4cc(OC)c(OC)cc4C3C)c2)cc1 (stereo not drawn) | -76%
O=C(Cc1ccc(Cl)cc1)N1CCN(c2ccccc2)CC1 | -12.2%
C=CCn1c(SCc2c(F)cccc2Cl)nnc1-c1ccco1 | -19.3%
CCOC(=O)N1CCC(N2CCCC(C(=O)c3cc(F)ccc3OC)C2)CC1 (stereo not drawn) | -86.7%
COC(=O)[C@@]1(Cc2ccc(F)cc2)[C@H]2c3cc(C(=O)N4CCCC4)n(CCc4ccc(O)c(O)c4)c3C[C@H]2CN1C(=O)c1ccccc1 | -15.5%
O=S(=O)(c1ccc(Cl)cc1)N1CCCN(c2nc3ccc(Cl)cc3s2)CC1 | 11.8%
CCC(C)n1c(-c2ccco2)nc2nc3ccccc3nc21 (stereo not drawn) | -3.86%
COc1ccc(OC)c(S(=O)(=O)ON2C(=O)c3ccccc3C2=O)c1 | 6.82%
O=C(NC1CCN(Cc2ccccc2)CC1)c1cccc(S(=O)(=O)Nc2cc(C(F)(F)F)ccc2Cl)c1 | -48.8%
O=C(Nc1ccccc1OC(F)F)c1oc2ccccc2c1COc1ccccc1 | 0.283%
Cc1ccc(C)c(NC(=O)NNC(=O)c2ccc3ccccc3c2O)c1 | 11.4%
Cc1c(C(=O)NCc2ccco2)oc2ccc(S(=O)(=O)N3CCC4(CC3)OCCO4)cc12 | -19.7%
CC1(C)Cc2c(cnn2-c2ccccc2)C(NC(=O)CCN2CCCC2=O)C1 (stereo not drawn) | 6.21%
CCc1c(O)nc(SCC(N)=O)n(-c2ccccc2F)c1=O | 7.56%

SMILES | hERG current change (%, negative = inhibition) at 10uM
O=C(Nc1ccc(Cl)c(Cl)c1)C1C2C=CC3(O2)C1C(=O)N(CCN1CCCCC1)C3C(=O)NC1CCCCC1 (stereo not drawn) | -60.8%
CCN1C(=O)C(O)(CC(=O)/C=C/C=C/c2ccccc2)c2ccccc21 (stereo not drawn) | -0.629%
COC(=O)CCc1nc2c(C#N)c(-c3ccc(Cl)cc3)ccn2n1 | -2.07%
COCC(=O)N(CCc1ccc(OC)c(OC)c1)Cc1nc2ccccc2c(=O)[nH]1 | -8.28%
CN(C)CCCN(C(=O)COc1ccccc1)c1nc2c(F)cccc2s1.Cl | -81.2%
CC1CCCC(NC(=O)COC(=O)c2ccc(N(C)C)cc2)C1C (stereo not drawn) | -1.77%
O=C(O)c1ccc2c(=O)n3c(nc2c1)/C(=C/c1ccccc1Br)CC3 | 4.66%
O=C(/C=C/Nc1ccc(S(=O)(=O)Nc2ncccn2)cc1)c1ccc2ccccc2c1 | 3.84%
O=C(c1cc(-c2ccc(Cl)cc2)n(-c2ccc(Cl)c(Cl)c2)n1)N1CCOCC1 | -57%
CN(C)/C=N/c1ncc(C(=O)c2ccccc2)s1 | 1.48%
COc1ccc(CN2CCN(C(=O)c3ccco3)CC2)cc1 | -12.3%
CCOC(=O)N1CCN(S(=O)(=O)c2cc(-c3nn4c(C)nnc4c4ccccc34)ccc2C)CC1 | -29%
O=S(=O)(NCC(c1cccnc1)N1CCN(c2ccc(F)cc2)CC1)c1cccs1 (stereo not drawn) | -71.7%
COC(=O)N1N=C(c2ccc(Br)cc2)CC1(O)C(F)(F)F (stereo not drawn) | -1.71%
Cc1nc2ccccc2nc1OCC(=O)Nc1ccccc1 | 14.8%
Cc1ccccc1OCC(O)CN1CCN(CCN2C(=O)c3cccc4cccc(c34)C2=O)CC1 (stereo not drawn) | -74.2%
C[C@]1(C(=O)NCCCNc2ncc(C(F)(F)F)cc2Cl)C=C[C@@H](Cc2ccccc2)N1C(=O)c1ccccc1 | 7.01%
Cc1ccc2[nH]c3c(=O)n(Cc4ccncc4)cnc3c2c1 | 4.77%
Cc1c(CNCCc2ccc(Cl)cc2)c(C(=O)O)c(C)n1Cc1ccccc1 | -50.1%
Cc1cc(=O)oc2c(C)c(OCC(=O)N(C)C)ccc12 | 9.8%
